Measured values from ChEMBL document CHEMBL3988442, “University of Dundee, Small-Polar-MMV Screening Library” (2021).
The whole screen tested about 48,000 compounds, of which about 13,000 (27%) showed an effect of 50% or more. The list shows a part of the results.

tested on: Wolbachia pipientis; experiment: Anti-Wolbachia Cell-Based Screen; format: functional; design: scale not given: in the data most compounds retested in dose-response had high values; settings: 5 µM

First: Cc1ccc(OCC(O)CN(C)CC(=O)NC(C)C)c(C)c1 (stereo not given)
Second: CCC(C)(C)N(C)CCOc1cccc(S(C)(=O)=O)c1
The “Percent Effect” value of the first is lower: 0.9379% for the first, 103.5% for the second.

Compared with `Cc1ccc(S(=O)(=O)N(C)Cc2cnccn2)cc1N(C)C`, `CN(CCOc1cccc(S(C)(=O)=O)c1)c1ccccc1` is higher in “Percent Effect” value: -3.361% for the first, 88.15% for the second.

Going from `CCOCC1CC2(CCN(C(=O)CC3=CCCCC3)CC2)CO1` (stereo not given) to `CCO[C@H]1CC[C@H]2[C@H]1OCCN2C(=O)CC1=CCCCC1`, the “Percent Effect” value rises from -15.26% to 80.53%.

Compared with `O=C(C1=CCCC1)N1CCO[C@H]2[C@@H](OCC3CC3)CC[C@@H]21`, `CO[C@@H]1CC[C@H]2[C@H]1OCCN2C(=O)C1=CCCC1` is higher in “Percent Effect” value: -8.51% for the first, 4.441% for the second.

Going from `CO[C@H]1CC[C@H]2[C@H]1OCCN2C(=O)CC1=CCCCC1` to `CCO[C@@H]1CC[C@H]2[C@H]1OCCN2C(=O)CC1=CCCCC1`, the “Percent Effect” value rises from 98.05% to 124.5%.

Going from `CO[C@H]1CC[C@H]2[C@H]1OCCN2C(=O)C1=CCCC1` to `Cc1cc(C(=O)N2C[C@@H]3[C@@H](C2)OCC(=O)N3CC2CC2)no1`, the “Percent Effect” value rises from 2.583% to 15.73%.

Compared with `CC(C)(CNC(=O)Nc1cccc(-c2cccs2)c1)C(N)=O`, `CS(=O)(=O)CCCOc1cccc(-n2cccn2)c1` is lower in “Percent Effect” value: 3.927% for the first, -22.07% for the second.

Going from `N#Cc1ccc(Cn2cncn2)c(F)c1` to `Cc1nc(CCN2CCCCC2)n(-c2ccc(F)cc2)n1`, the “Percent Effect” value rises from -14.63% to -12.73%.

Compared with `N#Cc1nccnc1NC1CCN(c2ccccc2OC(F)F)C1` (stereo not given), `CCc1nccn1CCCNC(=O)c1cnn(-c2ccccc2OC)c1` is higher in “Percent Effect” value: 9.423% for the first, 86.43% for the second.

First: CCN1CCc2[nH]cnc2C12CCN(c1ccc(Cl)c(C(=O)O)n1)CC2
Second: CN1CCN(CCO)C(=O)C12CCN(c1nccs1)CC2
The “Percent Effect” value of the first is lower: -7.204% for the first, 3.933% for the second.

Going from `COc1ccc(CNC(=O)NCC2CCOC2)c(C(F)(F)F)c1` (stereo not given) to `CC(=O)NCC(=O)N(CCc1ccccc1)C1CCOC1` (stereo not given), the “Percent Effect” value rises from -17.58% to 3.358%.

Compared with `O=C(c1cc2c(s1)CCCC2)N1CCCC1Cn1cccn1` (stereo not given), `O=C(c1cc2c(s1)CCC2)N1CCCC1Cn1cccn1` (stereo not given) is lower in “Percent Effect” value: 141.2% for the first, 111% for the second.

Compared with `O=C(c1cc2c(s1)CCC2)N1CCCCC1Cn1cccn1` (stereo not given), `c1ccc(-c2nnc3sc(CCN4CCCCCC4)nn23)cc1` is higher in “Percent Effect” value: -2.201% for the first, 117.6% for the second.

First: Cc1nn(C)c(N2CCOCC2)c1CNC1CCN(C(C)(C)C)CC1
Second: CCS(=O)(=O)N1CCc2nc(N3CCOCC3)nc(N(C)C)c2CC1
The “Percent Effect” value of the first is lower: -15.17% for the first, -7.887% for the second.

Compared with `Cc1ccc(-c2cccc(-c3ccn(CCN4CCCC4)n3)c2)nn1`, `c1ccc(-c2cccc(-c3ccn(CCN4CCCCC4)n3)c2)nc1` is higher in “Percent Effect” value: -8.933% for the first, 2.819% for the second.

Compared with `c1cc(-c2ccn(CCN3CCCC3)n2)cc(-c2nccs2)c1`, `c1ccc(-c2nnc3sc(CCN4CCCC4)nn23)cc1` is higher in “Percent Effect” value: -3.86% for the first, 117% for the second.

First: Cc1ccc(CNC2CCN(CCc3ccncc3)CC2)s1
Second: c1cc(-c2nnc3sc(CCN4CCCC4)nn23)ccn1
The “Percent Effect” value of the first is lower: -7.206% for the first, 107.3% for the second.

Going from `c1cc(-c2nccn2CCc2nc3c(s2)CCC3)ccn1` to `CC(C)c1nccn1CCCNC(=O)c1ccc(-c2cnn(C)c2)nc1`, the “Percent Effect” value falls from 7.441% to 3.735%.

Compared with `CC(C)(C)Cc1noc2ncc(C(=O)N3CCC3)cc12`, `CCc1ncnc2c1CCN(c1ncc(F)cn1)CC2` is lower in “Percent Effect” value: -0.07347% for the first, -14.13% for the second.

Going from `O=C(C1SCCc2sccc21)N1CCN(CC(F)F)CC1` (stereo not given) to `COc1cccc(S(=O)(=O)CCN2CCN(CC(F)F)CC2)c1`, the “Percent Effect” value falls from 2.68% to 1.442%.

First: CN(CCOc1cccc(CNS(C)(=O)=O)c1)C1CCOCC1
Second: CN(CCOc1cccc(S(C)(=O)=O)c1)CC(F)F
The “Percent Effect” value of the first is lower: -5.968% for the first, 95.25% for the second.

Going from `CN(CCOc1cccc(Cl)c1)Cc1nnc(C(C)(C)C)o1` to `CS(=O)(=O)CCCOc1cccc(-n2ccnc2)c1`, the “Percent Effect” value rises from -19.16% to 0.659%.

Compared with `CS(=O)(=O)c1ccc(OCCNCc2cccc(F)c2)cc1`, `COc1ccccc1-n1cc(C(=O)NCCCn2ccnn2)cn1` is higher in “Percent Effect” value: -4.841% for the first, 105.8% for the second.

First: Cc1cccc(C(=O)NC2CCN(c3cnn(C)c3)C2=O)c1C (stereo not given)
Second: Cc1ccc2[nH]c(C(=O)NCCCn3ccnn3)c(C)c2c1
The “Percent Effect” value of the first is higher: 3.687% for the first, -11.21% for the second.

Going from `O=C(CC1CC1)NCc1cn2c(n1)CN(Cc1nccs1)CC2.O=C(O)C(F)(F)F` to `CC(C)Nc1nc2c(cc1C(=O)NCC1CC1)CCN(S(C)(=O)=O)CC2.O=C(O)C(F)(F)F`, the “Percent Effect” value falls from 17.65% to 8.623%.

First: CS(=O)(=O)CCN1CCC(=Cc2ccccc2)CC1
Second: CNC(=O)[C@@]12CCO[C@@H]1CCN(S(=O)(=O)c1ccccc1)C2
The “Percent Effect” value of the first is higher: 3.303% for the first, -56.29% for the second.

Compared with `COc1cccc(CN(C(=O)NC2CC2)C2CCC(O)CC2)c1` (stereo not given), `O=C(NC1CC1)N(CCc1ccccc1)C1CCOC1` (stereo not given) is lower in “Percent Effect” value: 4.411% for the first, -8.792% for the second.

Compared with `CN(CC(=O)N(C)C1CCN(CC2CCOC2)CC1)c1ccccc1` (stereo not given), `O=C(C1CC1)N(CCc1ccccc1)C1CCOC1` (stereo not given) is higher in “Percent Effect” value: -6.754% for the first, -3.562% for the second.

Going from `O=C(C1CCOCC1)N(CCc1ccccc1)C1CCOC1` (stereo not given) to `O=C(O)CN(C(=O)c1ccccc1)[C@H]1C[C@H]2CCOC[C@H]2C1`, the “Percent Effect” value rises from -13.84% to 112.1%.

Going from `CNC(=O)CN([C@H]1C[C@H]2CCOC[C@H]2C1)S(=O)(=O)c1ccccc1` to `CNC(=O)CN(C(=O)c1ccccc1)[C@H]1C[C@H]2CCOC[C@H]2C1`, the “Percent Effect” value falls from 119.6% to 119.3%.

Compared with `CN1CCOC(C(=O)Nc2ccc3[nH]nnc3c2)C1` (stereo not given), `COCCOc1ccc(NC(=O)N2CCCC2c2ccsc2)cn1` (stereo not given) is lower in “Percent Effect” value: 3.877% for the first, -8.185% for the second.

Compared with `CCc1nsc(NC2CCCn3nc(COC)nc32)n1` (stereo not given), `CCCS(=O)(=O)N1CCc2nc(N3CCOCC3)nc(N(C)C)c2C1` is higher in “Percent Effect” value: -2.766% for the first, 5.75% for the second.

First: CCc1nccn1CCCNC(=O)CN1CCN(c2ncccn2)CC1
Second: Cc1ccc2nc(C)c(C)c(C(=O)NCCCn3ccnn3)c2c1
The “Percent Effect” value of the first is higher: -11.95% for the first, -15.24% for the second.

Going from `CC(C)CCN1CC2(CCN(C3CCCOC3)CC2)OC1=O` (stereo not given) to `CC(C)CCN1CCc2nc(N3CCOCC3)nc(NC(C)C)c2C1`, the “Percent Effect” value falls from 10.38% to 0.8088%.

First: COc1c(F)ccc(C(=O)N2CC[C@H](CO)[C@@H](O)C2)c1F
Second: CC(C)Nc1nc(N2CCCC2)nc2c1CCN(S(C)(=O)=O)CC2.O=C(O)C(F)(F)F.O=C(O)C(F)(F)F
The “Percent Effect” value of the first is lower: 0.1381% for the first, 110.6% for the second.

Compared with `CC(C)Nc1nc(N2CCCC2)nc2c1CN(c1ncc(F)cn1)CC2`, `CC(C)Nc1nc(N2CCCC2)nc2c1CN(C)CC2` is lower in “Percent Effect” value: 118.9% for the first, 109% for the second.

Compared with `CC(C)Nc1nc(N2CCCC2)nc2c1CN(S(C)(=O)=O)CC2`, `Cc1nc(CN2CCc3nc(N4CCCC4)nc(NC(C)C)c3C2)cs1` is lower in “Percent Effect” value: 105.6% for the first, -7.957% for the second.

With `CCCN1CCc2nc(N3CCOCC3)nc(NC(C)C)c2C1` the “Percent Effect” value was -9.413%.
